From ChEMBL document CHEMBL3433997, “St. Jude Leishmania screening dataset” (2016) come the findings set out here.

Holding throughout (type): functional
Assay [1] deals with Solute carrier family 2, facilitated glucose transporter member 1 (Homo sapiens) (UniProt P11166). The experiment in a line: ST_JUDE_LEISH: Cytotoxicity at 2uM final concentration against transgenic Leishmania Mexicana promastigotes LmGLUT1 that are glucose transport deficient and complemented with the human glucose transporter GLUT1. Activity is measured by DNA content using SYBR green in vitro.
Chain of Solute carrier family 2, facilitated glucose transporter member 1 (Homo sapiens) (P11166 whole entry): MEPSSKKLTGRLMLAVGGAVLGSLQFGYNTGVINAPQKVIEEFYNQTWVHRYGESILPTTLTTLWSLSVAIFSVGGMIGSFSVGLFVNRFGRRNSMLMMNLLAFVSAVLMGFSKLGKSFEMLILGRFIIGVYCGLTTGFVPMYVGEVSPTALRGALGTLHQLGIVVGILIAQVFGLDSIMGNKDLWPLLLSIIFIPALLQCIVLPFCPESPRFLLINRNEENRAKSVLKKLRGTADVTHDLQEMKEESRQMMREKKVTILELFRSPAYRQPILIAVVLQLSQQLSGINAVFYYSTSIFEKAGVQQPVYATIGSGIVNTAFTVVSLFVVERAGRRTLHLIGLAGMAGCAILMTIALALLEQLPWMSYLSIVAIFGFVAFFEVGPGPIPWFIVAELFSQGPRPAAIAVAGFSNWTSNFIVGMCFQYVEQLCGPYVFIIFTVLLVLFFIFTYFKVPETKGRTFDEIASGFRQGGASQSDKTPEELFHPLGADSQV

The target of assay [2] is Hexose transporter 1 (Plasmodium falciparum) (UniProt O97467). The experiment in a line: ST_JUDE_LEISH: Cytotoxicity at 2uM final concentration against transgenic Leishmania Mexicana promastigotes LmPfHT that are glucose transport deficient and complemented with the Plasmodium falciparum hexose transporter. Activity is measured by DNA content using SYBR green in vitro.

Assay [3] has as its target Glucose transporter (Leishmania mexicana) (UniProt O61059). The assay can be described thus: ST_JUDE_LEISH: Cytotoxicity at 2uM final concentration against transgenic Leishmania Mexicana promastigotes LmGT2 that are glucose transport deficient and complemented with the L. Mexicana glucose transporter 2. Activity is measured by DNA content using SYBR green in vitro.

Each structure is given as a SMILES string.

Usually inhibition stands for the change of the read-out against control, counted positive when it falls. On to `CCOC(=O)c1nc(-c2cc(Cl)nc(Cl)c2)[nH]c1NC(=S)NCCCN1CCOCC1`, for which the values for the inhibition in assay [1], in assay [2] and in assay [3] were 2.49%, 1.96% and 0.84%, respectively.
The like results for `c1ccc(C2CCN(Cc3ccc(-c4c[nH]c5nc(NC6CCCC6)ncc45)cc3)CC2)cc1` were, in that order, 2.79%, 2.07% and 1.65%.
In the same order, the values of `CS(=O)(=O)c1ccc(CCNCc2ccc(-c3ccc(CN(C(=O)c4ccc(Cl)nc4)C4CCN(Cc5ccccc5)CC4)cc3)nc2)cc1` are 4.37%, 3.39% and 1.67%.
The like results for `CCOc1cc(CNCCCCCCNCc2cc(OCC)c(OCC)c3ccccc23)c2ccccc2c1OCC` were, in that order, 58.6%, 12.1% and 103%.
Take `N#Cc1ccc(N2C[C@@H](OCc3ccccc3)C[C@H]2C(=O)NCCC(c2ccccc2)c2ccccc2)c2ccccc12`: the results for the inhibition in assay [1], in assay [2] and in assay [3] were 5.42%, 4.29% and 3.78%, respectively.
